# Assay results from PubChem BioAssay (NCATS).
# Inconclusive results are not listed. Entries that show only a call come without a potency. The source made the active and inactive calls. Calls come from the whole dose curve; as a rule, active = well fitted inhibition curve with a large enough effect; inconclusive = small, poorly fitted or top-dose-only effect; inactive = flat fitted curve, though single readings scatter. Numbered stars: 1 amine (or outer) side, 2 acyl side, 3 side chain; on linkers, the order of the positions; unused ones are H or OH. Square brackets hold non-standard residues; d marks the D form. Peptide text beside a SMILES is read from it. X10 = O=C(C(CC(O)CO)O[*:1])[*:2]; NMeV = CN[CH](C(=O)O)C(C)C; NMeA = CN[CH](C)C(=O)O; βAla = NCCC(=O)O
# Target: Aldehyde dehydrogenase, mitochondrial (Homo sapiens) (UniProt P05091)
# Assay: qHTS for Inhibitors of the Aldehyde Dehydrogenase Family (ALDH2) Primary screen (AID 2061308); note: nearly all actives have a fitted effect of over 55% in size
# Conditions: ALDH2 enzyme inhibition qHTS, 1536-well; series mostly up to 56 µM
row,Compound,Potency
1,O=S(=O)(c1ccccc1)N(CC(F)(F)F)c1ccc(C(O)(C(F)(F)F)C(F)(F)F)cc1,inactive
2,CC(C)=C1C[C@@]2(C)C(=CC1=O)CC[C@@H](OC(=O)/C(C)=C/CO)[C@@H]2C,inactive
3,NC(N)=NC(=O)c1cnn(-c2cccc3ncccc23)c1C1CC1,inactive
4,Cc1cc2c(cc1N1C(=O)c3cccc4c(CCCO)ccc(c34)C1=O)n(C)c(=O)n2C,inactive
5,CN=C(N)NCCCCC/C=C(/C)CC(C)C1OC(=O)C(C)C(O)/C=C/C(C)C(O)CC(O)C(C)C(O)CCC(C)C(O)CC2(O)OC(CC(OC(=O)CC(=O)O)CC(O)CC(O)C(C)C(O)/C(C)=C/CCC1C)CC(O)C2O (stereo unspecified),inactive
6,Cc1ccc([C@@H]2CC=C(C(=O)O)[C@H](c3ccc(C(C)(C)C)cc3)N2S(=O)(=O)c2ccc(C)cc2)cc1,inactive
7,COc1c(O)cc2c(c1O)[C@@H]1O[C@H](CO)[C@@H](O)[C@H](O)[C@H]1OC2=O,inactive
8,CC(=C/C(=O)O)/C=C/[C@]1(O)[C@@]2(C)CO[C@]1(C)C[C@H](O[C@@H]1O[C@H](CO)[C@@H](O)[C@H](O)[C@H]1O)C2,inactive
9,CC(=O)c1cc2c(cc1O)OC(C)(C)C=C2,inactive
10,CC1(C)CC[C@]2(C(=O)O)CC[C@]3(C)C(=CCC4[C@@]5(C)CC[C@H](O[C@@H]6O[C@H](CO)[C@@H](O)[C@H](O)[C@H]6O[C@@H]6O[C@H](CO)[C@@H](O)[C@H](O)[C@H]6O)[C@@](C)(CO)C5CC[C@]43C)[C@@H]2C1 (stereo partly specified),inactive
11,CC(=O)O[C@H]1CC(C)(C)CC2[C@@]13[C@H](O)C[C@]1(C)[C@@]2(CCC2[C@@]4(C)CC[C@H](O[C@@H]5OC[C@H](O[C@@H]6O[C@H](CO)[C@@H](O)[C@H](O)[C@H]6O[C@@H]6OC[C@@H](O)[C@H](O)[C@H]6O)[C@H](O)[C@H]5O[C@@H]5O[C@H](CO)[C@@H](O)[C@H](O)[C@H]5O)C(C)(C)C4CC[C@]21C)O[C@@H]3O (stereo partly specified),inactive
12,CC(=O)O[C@@H]1[C@@H](CO)O[C@@](CO)(O[C@H]2O[C@H](COC(=O)/C=C/c3ccccc3)[C@@H](O)[C@H](O)[C@H]2O)[C@H]1O,inactive
13,C=C[C@H]1[C@H](O[C@@H]2O[C@H](CO)[C@@H](O)[C@H](O)[C@H]2O)OC=C2C(=O)N3Cc4c([nH]c5ccccc5c4=O)[C@@H]3C[C@H]21,inactive
14,CC1=CCC[C@@H]2[C@@](C)(CCc3ccoc3)[C@H](C(=O)O)CC[C@@]12C,inactive
15,C=C[C@@](C)(CCC=C(C)C)O[C@@H]1O[C@H](CO[C@@H]2OC[C@H](O)[C@H](O)[C@H]2O)[C@@H](O)[C@H](O)[C@H]1O,inactive
16,O=C(/C=C/c1ccc(O)cc1)OC[C@@]1(O)C=C[C@@H]2C(C(=O)O)=CO[C@@H](O[C@@H]3O[C@H](CO)[C@@H](O)[C@H](O)[C@H]3O)[C@@H]21,inactive

row,Compound,Potency
1,CC1CC(C(O)C(C)(C)O)OC2CC3(C)C4(C)CCC5C(C)(C)C(=O)CCC5(C)C4CCC3(O)C12O (stereo unspecified),inactive
2,CC1=CCC2C(C)(C)CCCC2(C)C1CC12OC1C(O)C(CO)=CC2O (stereo unspecified),inactive
3,COc1cc(O)cc(C)c1C(=O)OC1C(CO)OC(n2ccc(=O)[nH]c2=O)C1OC(C)=O (stereo unspecified),inactive
4,CCOC(=O)C1(CCOc2ccccc2)CCN(Cc2ccc(O)c(Cl)c2)CC1,inactive
5,C=CC1(C)CC2CCC3C(C)(C(=O)O)CCCC3(C)C2=CC1=O (stereo unspecified),inactive
6,COc1ccc([C@@]2(O)c3c(ccc(CC=C(C)C)c3O)NC(=O)[C@@H]2OC)cc1,inactive
7,CC(=O)O[C@@H]1CC2C(/C=C(\C)C(=O)[C@@]3(O)C[C@@H](C)[C@H](OC(=O)c4ccccc4)C3/C=C/1C)C2(C)C (stereo partly specified),inactive
8,CCC(C)C1NC(=O)C2CCCN2C(=O)C(CC(O)CO)OC(=O)CCNC(=O)C(C)N(C)C(=O)C(C(C)C)N(C)C1=O (stereo unspecified) (cyclo([X10]PI[NMeV][NMeA][βAla]); configuration not given here),inactive
9,CCn1nnnc1NCc1ccc(C(C)C)cc1,inactive
10,CC1=C2C3OC(=O)C(C)C3(O)CCC2(C)CCC1=O (stereo unspecified),inactive
11,C=C1C2CCC3C(CCC4[C@@]3(C)CCC[C@@]4(C)C(=O)O)(C2)[C@@H]1OC(=O)/C(C)=C\C (stereo partly specified),inactive
12,NC(=O)Nc1cc(-c2cccc(F)c2)sc1C(=O)NC1CCCNC1 (stereo unspecified),inactive
13,CC(=O)Nc1ccc(S(=O)(=O)Nc2cc(C)on2)cc1,inactive
14,COc1cc(C)c(C(=O)OC2C(C)OC(OC3CCC(C)C4C3C=C(C)C3/C(C)=C\CC/C(C)=C/C5(C)C=C(C(=O)O)C(C)CC56OC(=O)/C(=C(\O)C34C)C6=O)C(O)C2O)c(OC)c1 (stereo unspecified),inactive
15,C/C(=C\CO[C@@H]1O[C@H](CO[C@H]2OC[C@](O)(CO)[C@H]2O)[C@@H](O)[C@H](O)[C@H]1O)C(C)(C)O,inactive
